Common to all, as to test: DAPPL (digital affinity profiling via proximity ligation, sequencing); 10 mM Tris-HCl pH 7.5, 50 mM NaCl, 1 mM DTT, 4% glycerol, room temperature, 30 min; GST-TFs on glutathione beads, 16-mer random dsDNA library, 0.1% formaldehyde crosslink after washing; high values mean tight binding
What all share (conditions): protein: recombinant; tags: N-terminal GST; dsDNA, one strand shown

One assay addresses T1, FLI1 (Homo sapiens, UniProt Q01543 1-452).
T1 sequence: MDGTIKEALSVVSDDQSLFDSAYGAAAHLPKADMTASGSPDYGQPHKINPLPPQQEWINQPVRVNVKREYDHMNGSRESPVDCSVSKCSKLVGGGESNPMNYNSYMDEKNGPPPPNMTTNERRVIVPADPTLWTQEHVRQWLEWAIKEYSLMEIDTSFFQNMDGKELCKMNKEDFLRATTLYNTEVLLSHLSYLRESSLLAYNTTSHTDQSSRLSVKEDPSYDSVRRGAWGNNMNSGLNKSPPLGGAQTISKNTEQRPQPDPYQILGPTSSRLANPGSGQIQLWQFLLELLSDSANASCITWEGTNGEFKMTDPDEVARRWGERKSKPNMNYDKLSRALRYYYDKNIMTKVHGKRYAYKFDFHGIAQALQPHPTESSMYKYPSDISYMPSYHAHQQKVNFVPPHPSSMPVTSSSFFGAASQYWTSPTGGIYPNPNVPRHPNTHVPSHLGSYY
The method in brief:
(§1)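 Each value of binding signal is a hexamer's read frequency for a factor divided by the same hexamer's frequency in the tag-only sample. Barcoded, bead-captured GST fusions of human transcription factors made in yeast were pooled with that sample and incubated with 200 nmole of a random double-stranded 16-mer DNA library in Tris/NaCl/DTT/glycerol buffer at room temperature for 30 min. Washing, 0.1% formaldehyde crosslinking, proximity ligation, PCR and Illumina NextSeq500 sequencing followed.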

A further assay deals with T2, ELK1 (Homo sapiens, UniProt P19419 1-428).
T2 sequence: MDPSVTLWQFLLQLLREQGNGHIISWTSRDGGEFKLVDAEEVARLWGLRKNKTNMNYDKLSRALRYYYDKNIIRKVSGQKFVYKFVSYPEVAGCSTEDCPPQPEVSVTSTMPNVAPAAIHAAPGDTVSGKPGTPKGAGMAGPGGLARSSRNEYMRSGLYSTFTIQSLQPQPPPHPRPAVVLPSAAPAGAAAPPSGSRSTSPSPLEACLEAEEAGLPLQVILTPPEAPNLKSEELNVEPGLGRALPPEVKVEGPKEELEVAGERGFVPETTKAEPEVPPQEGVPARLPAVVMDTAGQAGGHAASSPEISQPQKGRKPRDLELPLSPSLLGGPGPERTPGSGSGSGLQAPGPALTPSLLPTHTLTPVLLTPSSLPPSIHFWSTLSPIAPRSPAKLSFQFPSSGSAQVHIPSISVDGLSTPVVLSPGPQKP
The method in brief: as §1

The target in another assay is T3, GABPA (Homo sapiens, UniProt Q06546 1-454).
T3 sequence: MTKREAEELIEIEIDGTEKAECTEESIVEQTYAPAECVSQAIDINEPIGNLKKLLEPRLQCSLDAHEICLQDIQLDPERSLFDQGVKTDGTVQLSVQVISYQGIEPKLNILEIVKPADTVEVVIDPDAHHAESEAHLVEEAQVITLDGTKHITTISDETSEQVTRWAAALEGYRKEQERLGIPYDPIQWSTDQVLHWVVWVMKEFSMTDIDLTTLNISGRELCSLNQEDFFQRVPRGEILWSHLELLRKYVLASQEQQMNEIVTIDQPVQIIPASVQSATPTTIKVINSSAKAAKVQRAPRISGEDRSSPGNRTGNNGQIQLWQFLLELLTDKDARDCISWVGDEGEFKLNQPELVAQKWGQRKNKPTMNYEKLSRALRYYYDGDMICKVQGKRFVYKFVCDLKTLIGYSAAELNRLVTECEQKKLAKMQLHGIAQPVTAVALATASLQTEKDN
The method in brief:
as §1

For another assay, the target named is SPIB (Homo sapiens, UniProt Q01892 1-262). In a few lines:
as §1

The target in the next assay is T4, ELK3 (Homo sapiens, UniProt P41970 1-407).
T4 sequence: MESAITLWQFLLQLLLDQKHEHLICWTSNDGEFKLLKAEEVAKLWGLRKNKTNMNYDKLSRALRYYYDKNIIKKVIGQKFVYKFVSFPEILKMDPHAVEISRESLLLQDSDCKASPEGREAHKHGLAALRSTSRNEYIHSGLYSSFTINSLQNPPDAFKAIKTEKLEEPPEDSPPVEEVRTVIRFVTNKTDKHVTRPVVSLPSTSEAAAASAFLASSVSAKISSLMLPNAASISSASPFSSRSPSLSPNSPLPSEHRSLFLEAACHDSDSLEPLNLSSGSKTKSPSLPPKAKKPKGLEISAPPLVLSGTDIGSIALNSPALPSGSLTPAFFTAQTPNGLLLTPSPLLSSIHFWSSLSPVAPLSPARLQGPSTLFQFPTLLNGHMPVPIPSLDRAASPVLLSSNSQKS
In a few lines:
as §1

Another assay concerns the target T5, FEV (Homo sapiens, UniProt Q99581 1-238).
T5 sequence: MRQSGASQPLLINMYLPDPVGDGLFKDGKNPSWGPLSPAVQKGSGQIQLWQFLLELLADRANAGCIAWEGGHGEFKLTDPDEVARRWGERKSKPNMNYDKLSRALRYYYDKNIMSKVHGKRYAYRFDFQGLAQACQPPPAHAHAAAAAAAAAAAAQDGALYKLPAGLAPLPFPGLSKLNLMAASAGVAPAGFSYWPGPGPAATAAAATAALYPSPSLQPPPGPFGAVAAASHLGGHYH
In a few lines:
as §1

The target in a further assay is ELF4 (Homo sapiens, UniProt Q99607 1-663). In a few lines:
as §1

For a further assay, the target named is T6, ELK4 (Homo sapiens, UniProt P28324-2 1-405).
T6 sequence: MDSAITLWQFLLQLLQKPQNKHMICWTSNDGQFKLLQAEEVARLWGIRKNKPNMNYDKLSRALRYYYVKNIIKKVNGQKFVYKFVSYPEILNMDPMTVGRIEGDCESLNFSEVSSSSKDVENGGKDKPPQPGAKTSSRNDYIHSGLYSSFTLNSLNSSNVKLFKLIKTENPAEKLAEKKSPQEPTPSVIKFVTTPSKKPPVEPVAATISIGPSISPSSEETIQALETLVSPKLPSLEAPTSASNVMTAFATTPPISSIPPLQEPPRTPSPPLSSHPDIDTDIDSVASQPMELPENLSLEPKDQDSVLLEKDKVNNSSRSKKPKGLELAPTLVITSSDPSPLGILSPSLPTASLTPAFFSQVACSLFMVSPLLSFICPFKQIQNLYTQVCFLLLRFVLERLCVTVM
The method in brief:
as §1

The target of another assay is T7, ETV2 (Homo sapiens, UniProt O00321 1-342).
T7 sequence: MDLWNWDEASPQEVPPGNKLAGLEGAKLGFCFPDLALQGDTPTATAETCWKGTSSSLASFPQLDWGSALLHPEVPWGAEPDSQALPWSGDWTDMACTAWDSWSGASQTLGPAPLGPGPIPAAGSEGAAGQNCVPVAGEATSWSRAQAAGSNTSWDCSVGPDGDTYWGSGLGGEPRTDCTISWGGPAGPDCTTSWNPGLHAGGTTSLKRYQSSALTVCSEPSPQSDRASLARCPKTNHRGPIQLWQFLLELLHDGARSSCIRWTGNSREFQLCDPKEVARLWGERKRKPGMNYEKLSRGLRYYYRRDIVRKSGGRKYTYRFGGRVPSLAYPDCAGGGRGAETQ
In a few lines: as §1

Another assay deals with T8, ELF3 (Homo sapiens, UniProt P78545 1-371).
T8 sequence: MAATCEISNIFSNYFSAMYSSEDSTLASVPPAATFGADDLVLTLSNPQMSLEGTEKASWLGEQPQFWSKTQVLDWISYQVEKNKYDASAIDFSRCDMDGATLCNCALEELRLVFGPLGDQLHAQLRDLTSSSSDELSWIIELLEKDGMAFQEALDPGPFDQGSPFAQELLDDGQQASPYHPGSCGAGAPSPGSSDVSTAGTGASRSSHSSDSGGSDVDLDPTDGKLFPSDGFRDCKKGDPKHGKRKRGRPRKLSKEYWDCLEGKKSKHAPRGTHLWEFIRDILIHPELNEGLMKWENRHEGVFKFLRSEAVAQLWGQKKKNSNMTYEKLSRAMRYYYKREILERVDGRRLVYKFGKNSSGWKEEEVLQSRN
In a few lines:
as §1

The target of a further assay is CRX (Homo sapiens, UniProt O43186 1-299). In a few lines:
as §1

The next assay deals with ETV1 (Homo sapiens, UniProt P50549 1-477). In a few lines:
as §1

For another assay, the target named is T9, ETV3L (Homo sapiens, UniProt Q6ZN32 1-361).
T9 sequence: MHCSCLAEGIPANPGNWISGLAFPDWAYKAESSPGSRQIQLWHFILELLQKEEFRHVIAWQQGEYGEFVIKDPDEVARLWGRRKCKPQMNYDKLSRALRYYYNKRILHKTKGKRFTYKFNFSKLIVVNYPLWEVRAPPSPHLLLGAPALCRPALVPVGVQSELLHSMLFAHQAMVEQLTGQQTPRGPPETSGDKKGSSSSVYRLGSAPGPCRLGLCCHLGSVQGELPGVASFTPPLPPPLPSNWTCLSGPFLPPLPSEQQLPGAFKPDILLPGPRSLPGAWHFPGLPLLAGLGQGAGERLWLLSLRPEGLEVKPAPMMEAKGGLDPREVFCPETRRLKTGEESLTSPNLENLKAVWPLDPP
In a few lines:
as §1

The next assay concerns the target T10, ETS2 (Homo sapiens, UniProt P15036 1-469).
T10 sequence: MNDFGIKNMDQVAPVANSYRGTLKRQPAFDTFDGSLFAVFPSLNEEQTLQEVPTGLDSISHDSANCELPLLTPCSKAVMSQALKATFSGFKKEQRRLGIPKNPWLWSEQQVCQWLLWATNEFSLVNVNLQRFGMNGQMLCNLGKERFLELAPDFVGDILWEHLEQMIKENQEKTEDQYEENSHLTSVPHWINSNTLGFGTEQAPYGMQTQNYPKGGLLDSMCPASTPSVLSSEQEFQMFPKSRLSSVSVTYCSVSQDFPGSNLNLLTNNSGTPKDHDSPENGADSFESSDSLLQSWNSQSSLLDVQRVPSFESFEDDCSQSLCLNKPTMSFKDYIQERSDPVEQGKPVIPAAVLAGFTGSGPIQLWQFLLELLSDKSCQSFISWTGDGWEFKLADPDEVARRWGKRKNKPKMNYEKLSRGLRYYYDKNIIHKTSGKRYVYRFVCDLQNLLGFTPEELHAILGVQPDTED
The method in brief: as §1

The target in a further assay is T11, SPDEF (Homo sapiens, UniProt O95238 1-335).
T11 sequence: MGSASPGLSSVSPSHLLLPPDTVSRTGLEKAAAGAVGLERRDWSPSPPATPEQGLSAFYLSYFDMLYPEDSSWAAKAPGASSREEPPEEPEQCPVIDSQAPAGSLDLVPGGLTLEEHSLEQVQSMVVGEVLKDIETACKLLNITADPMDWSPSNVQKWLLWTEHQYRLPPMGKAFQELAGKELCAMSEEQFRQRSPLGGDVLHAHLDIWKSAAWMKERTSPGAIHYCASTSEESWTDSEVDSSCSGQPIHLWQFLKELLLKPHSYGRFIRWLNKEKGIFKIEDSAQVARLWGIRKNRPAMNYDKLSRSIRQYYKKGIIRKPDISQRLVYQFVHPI
In a few lines: as §1

For the next assay, the target named is ETV6 (Homo sapiens, UniProt P41212 1-452). In a few lines: as §1
Sequence of ETV6 (P41212 whole entry): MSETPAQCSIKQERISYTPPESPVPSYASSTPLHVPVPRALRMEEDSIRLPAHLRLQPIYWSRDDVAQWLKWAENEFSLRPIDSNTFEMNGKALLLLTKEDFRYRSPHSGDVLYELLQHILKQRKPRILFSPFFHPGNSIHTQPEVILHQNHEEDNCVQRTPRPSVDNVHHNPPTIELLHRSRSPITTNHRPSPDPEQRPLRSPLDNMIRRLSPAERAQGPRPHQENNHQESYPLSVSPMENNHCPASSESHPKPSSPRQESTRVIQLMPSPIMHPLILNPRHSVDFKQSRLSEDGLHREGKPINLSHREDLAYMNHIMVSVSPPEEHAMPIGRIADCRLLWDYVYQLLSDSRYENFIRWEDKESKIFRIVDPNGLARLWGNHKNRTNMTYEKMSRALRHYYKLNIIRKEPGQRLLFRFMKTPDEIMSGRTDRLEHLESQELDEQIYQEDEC

The source of these data is PMC7862700, “An all-to-all approach to the identification of sequence-specific readers for epigenetic DNA modifications on cytosine”.

Sequence of SPIB (Q01892 whole entry): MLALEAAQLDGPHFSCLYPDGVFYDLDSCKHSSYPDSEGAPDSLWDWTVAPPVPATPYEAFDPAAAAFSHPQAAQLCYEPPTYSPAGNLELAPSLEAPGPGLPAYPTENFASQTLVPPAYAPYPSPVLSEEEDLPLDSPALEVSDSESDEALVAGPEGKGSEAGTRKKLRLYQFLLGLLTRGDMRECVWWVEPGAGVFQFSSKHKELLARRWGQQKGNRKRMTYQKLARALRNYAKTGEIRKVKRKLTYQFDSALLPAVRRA
Sequence of CRX (O43186 whole entry): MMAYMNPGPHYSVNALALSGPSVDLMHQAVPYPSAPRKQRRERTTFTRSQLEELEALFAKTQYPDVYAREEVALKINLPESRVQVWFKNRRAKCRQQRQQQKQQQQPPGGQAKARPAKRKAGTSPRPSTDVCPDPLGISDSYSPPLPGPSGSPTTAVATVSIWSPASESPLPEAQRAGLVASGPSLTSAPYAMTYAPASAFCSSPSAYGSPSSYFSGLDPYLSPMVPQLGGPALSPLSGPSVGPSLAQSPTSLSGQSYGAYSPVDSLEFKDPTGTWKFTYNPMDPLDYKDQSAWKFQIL
Sequence of ETV1 (P50549 whole entry): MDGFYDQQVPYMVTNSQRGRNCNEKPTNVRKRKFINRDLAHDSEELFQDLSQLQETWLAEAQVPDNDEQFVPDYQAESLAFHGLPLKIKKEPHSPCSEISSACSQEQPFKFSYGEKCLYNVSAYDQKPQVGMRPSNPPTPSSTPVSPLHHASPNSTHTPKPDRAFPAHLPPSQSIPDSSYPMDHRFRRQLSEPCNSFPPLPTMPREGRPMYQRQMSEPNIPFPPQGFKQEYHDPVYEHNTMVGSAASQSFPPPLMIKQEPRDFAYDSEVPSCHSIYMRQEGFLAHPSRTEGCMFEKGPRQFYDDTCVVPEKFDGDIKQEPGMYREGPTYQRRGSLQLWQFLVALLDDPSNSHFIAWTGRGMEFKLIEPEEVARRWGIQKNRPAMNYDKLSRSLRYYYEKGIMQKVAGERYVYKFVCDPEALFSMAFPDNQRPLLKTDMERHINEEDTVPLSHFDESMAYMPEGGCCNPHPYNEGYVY
Sequence of ELF4 (Q99607 whole entry): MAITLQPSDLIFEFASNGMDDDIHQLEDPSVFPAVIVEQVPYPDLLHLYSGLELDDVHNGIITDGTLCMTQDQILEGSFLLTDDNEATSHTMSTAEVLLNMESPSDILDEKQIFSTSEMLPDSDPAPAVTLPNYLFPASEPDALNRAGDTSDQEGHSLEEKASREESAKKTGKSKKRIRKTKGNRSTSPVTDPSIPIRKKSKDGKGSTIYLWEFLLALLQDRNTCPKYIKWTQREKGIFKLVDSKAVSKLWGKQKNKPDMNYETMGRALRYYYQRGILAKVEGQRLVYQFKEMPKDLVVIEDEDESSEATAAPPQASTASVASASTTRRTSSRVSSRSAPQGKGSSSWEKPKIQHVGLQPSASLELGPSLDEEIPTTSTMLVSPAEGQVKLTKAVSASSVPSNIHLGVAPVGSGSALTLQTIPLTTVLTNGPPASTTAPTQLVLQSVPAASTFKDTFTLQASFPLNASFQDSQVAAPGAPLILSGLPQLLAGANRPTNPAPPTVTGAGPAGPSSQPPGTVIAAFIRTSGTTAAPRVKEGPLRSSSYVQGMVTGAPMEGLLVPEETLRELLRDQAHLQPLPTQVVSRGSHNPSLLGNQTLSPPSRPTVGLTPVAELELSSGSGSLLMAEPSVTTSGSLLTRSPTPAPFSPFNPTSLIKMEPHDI

Turning to TCAGCC, the binding signal is 1 fold enrichment (6-mer frequency, TF over GST control) in the assay with FLI1; 1.11 fold enrichment (6-mer frequency, TF over GST control) with ELK1; 1.06 fold enrichment (6-mer frequency, TF over GST control) with GABPA; 1.05 fold enrichment (6-mer frequency, TF over GST control) in the assay with SPIB; 1.13 fold enrichment (6-mer frequency, TF over GST control) in the assay with ELK3; 1.04 fold enrichment (6-mer frequency, TF over GST control) with FEV. In addition, the binding signal was 1.11 fold enrichment (6-mer frequency, TF over GST control) in the assay with ELF4; 1.02 fold enrichment (6-mer frequency, TF over GST control) with ELK4; 1.03 fold enrichment (6-mer frequency, TF over GST control) with ETV2; 1 fold enrichment (6-mer frequency, TF over GST control) with ELF3; 1.17 fold enrichment (6-mer frequency, TF over GST control) in the assay with CRX; 1.02 fold enrichment (6-mer frequency, TF over GST control) with ETV1. Further, the binding signal is 1.02 fold enrichment (6-mer frequency, TF over GST control) with ETV3L; 1 fold enrichment (6-mer frequency, TF over GST control) with ETS2; 1.03 fold enrichment (6-mer frequency, TF over GST control) in the assay with SPDEF; 1.01 fold enrichment (6-mer frequency, TF over GST control) in the assay with ETV6.
